# Records with an inconclusive call do not appear. The source made the active and inactive calls. Cut-off read from the data, not from the text of the source, unless noted: active = percent of DMSO control GFP below about 86%; inactive = the rest, inconclusive results apart.
# Key:
# [1] = yeast TOR pathway RPL19A-GFP modulators, primary screen, cell-based, S. cerevisiae, multiplex flow cytometry (AID 1862);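 note: lower values mimic rapamycin by blocking the RPL19A rise seen in DMSO cells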; conditions: S. cerevisiae RPL19A-GFP strain, flow cytometry fluorescence, 3 h; at 10 µM; stronger effect = lower value
# [2] = modulators of MEP2-GFP levels in yeast, primary screen, S. cerevisiae, multiplex flow cytometry (AID 1867;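 active = GFP response, as percent of the DMSO control, above the screen-wide mean plus 3 SD, about 139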;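 note: median GFP channel fluorescence of barcode-gated MEP2-GFP cells measured by flow cytometry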); conditions: S. cerevisiae MEP2-GFP strain, 3 h, at 10 µM, stronger effect = higher value, 100% means same as DMSO wells
# [3] = modulators of CIT2-GFP expression in yeast, primary screen, S. cerevisiae, GFP fusion, multiplex flow cytometry (AID 1870;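 active = percent response above a set limit, the screen-wide mean plus 3 SD, cut at about 130% in these data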;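 note: barcoded CIT2-GFP strain pooled with four other GFP strains with rapamycin as positive control; median GFP fluorescence per well over plate mean of DMSO wells so 100% = DMSO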); conditions: 3 h, at 10 µM, stronger effect = higher value
# [4] = modulators of LAP4-GFP expression in yeast, primary screen, S. cerevisiae, multiplex flow cytometry (AID 1873;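 active = GFP signal, as percent of the solvent control, above the screen mean plus 3 SD, about 149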); conditions: 3 h, at 10 µM, stronger effect = higher value
# [5] = inhibitors of CD8+ T cell-vesicle binding, pilot screen, LFA-1/ICAM-1 modulator project, MLPCN validation set, flow cytometry (AID 2523;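 active = response below a set limit, under 55% cells CD8-positive and vesicle-bound, and CD8 cells' 90th-percentile brightness under 279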;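 for vesicle binding response: mean PE anti-B7-1 fluorescence of CD8+ cells relative to row control; 100% = QL9-loaded vesicles with DMSO vehicle in the same plate row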); conditions: 2C mouse CD8+ T cells, at 7 µM, stronger effect = lower value; double positive events: measured here: CD8+/vesicle+ event percentage
# [6] = molecular target: Integrin beta-1 (Homo sapiens) + Integrin alpha-4 (Homo sapiens) (UniProt P13612+P05556); assay: inhibition of HUTS-21 binding to VLA-4, pilot screen, VLA-4 allosteric modulator project, U937 cells, HUTS-21 mAb, flow cytometry, validation set (AID 2674;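 active = inhibition above 50%, about 3 SD of the validation set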;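 note: antibody binding induced by the VLA-4 ligand LDV present at three times its Kd; 0% = LDV ligand with antibody and no compound and 100% = antibody without LDV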); conditions: HUTS-21 LIBS mAb binding, at 6.7 µM, stronger effect = higher value, binding induced by LDV ligand
# [7] = superoxide lowering in aged yeast cells, pilot screen, validation compound set (AID 2706;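 active = superoxide response below 65% of plate, a cut near 3 SD across the whole screen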;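 note: yeast exposed to compound for one week at 30 degrees C before staining; 100% = mean of all compound wells on the same plate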); conditions: S. cerevisiae aging, superoxide DHE fluorescence; at 10 µM, stronger effect = lower value
# [8] = molecular target: Beta-adrenergic receptor kinase 1 (Homo sapiens) (UniProt P25098); assay: GRK2 binders displacing RNA aptamer, biochemical, validation, human GRK2, bead flow cytometry (AID 488806;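 active = aptamer binding inhibition above 30%, about 3 SD of noise from non-fluorescent compounds; inactive = inhibition at or below 30%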); conditions: bead-bound GRK2, FAM-aptamer displacement, at 10 µM, stronger effect = higher value
# [9] = molecular target: Beta-2 adrenergic receptor (Homo sapiens) (UniProt P07550); assay: beta2AR agonists driving receptor internalization, pilot screen, cell-based, FAP fluorogen, flow cytometry, validation set (AID 504459;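 active = percent response above 42, roughly 3 SD of non-fluorescent test compounds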;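 note: agonist-driven loss of surface beta2AR via internalization measured by FAP dye flow cytometry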); conditions: Am2.2-beta2AR cells, FAP surface receptor flow cytometry; at 10 µM; stronger effect = higher value
# [10] = molecular target: AP-2 complex subunit beta (Homo sapiens) (UniProt P63010); assay: inhibitors of arrestin peptide binding to AP2, pilot screen, biochemical, validation set, GST-AP2 beads, flow cytometry (AID 504541;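 active = inhibition above 54%, about 3 SD of non-fluorescent compounds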;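 note: AP2 carries R879A mutation and is captured from E. coli lysate; bead-bound FITC arrestin peptide fluorescence measuring arrestin peptide binding to AP2; 0% = DMSO wells and 100% = excess unlabeled arrestin peptide control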); conditions: FITC arrestin peptide, at 10 µM, stronger effect = higher value, AP2 beta2 appendage fragment, R879A mutant
# [11] = yeast V-ATPase proton transport modulators, S. cerevisiae, pHLuorin, HTS validation (AID 504600; in the data active = response above about 15%;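 note: plate controls were DMSO for no effect and reference compound for full effect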); conditions: S. cerevisiae pHLuorin cytosolic pH, at 10 µM, stronger effect = higher value
# [12] = test system: anti-desmoglein-3 scFv antibody binding to human DSG3; assay: inhibitors of anti-DSG3 scFv binding to DSG3, pilot screen, biochemical, validation compound set, bead-based, flow cytometry (AID 588368;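 active = binding below the plate cutoff, the plate median minus 3 SD, with a reading above zero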;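 note: signal is the median channel fluorescence of bead-bound GFP antibody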); conditions: Protein G beads, DSG3-Fc, scFv-GFP binding, at 10 µM, stronger effect = lower value
# [13] = inhibitors of fungal efflux pumps CDR1, CDR2, MDR1, pilot screen, validation compound set, multiplex, phenotypic (AID 588506;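 active = efflux inhibition above 0.42, the validation set average plus 4 SD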;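 note: Nile Red retained in cells so higher fluorescence means more efflux inhibition; 0 = negative control wells and 1 = enniatin B 25 µM full block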); conditions: S. cerevisiae pump-expressing triplex, Nile Red efflux flow cytometry; at 10 µM; stronger effect = higher value; the pumps come from Candida albicans
# [14] = molecular target: ATP-binding cassette sub-family B member 6 (Homo sapiens) (UniProt Q9NP58); assay: ABCB6 transporter inhibitors, pilot screen, K562-ABCB6 cells, flow cytometry, validation set (AID 588550;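 active = inhibition above the screen-wide mean plus 3 SD, about 51%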;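 note: 0% = DMSO wells and 100% = benzethonium chloride 70 µM positive control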); conditions: K562-ABCB6 porphyrin accumulation, 1 h, at 10 µM, stronger effect = higher value
# [15] = promoters of myeloid differentiation in arrested cells, primary screen, cell-based, GFP/MAC1 double positive, flow cytometry, validation set (AID 588685;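 active = differentiation response of at least 50%, scaled between solvent and reference control, from cells with both markers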;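 note: compound exposure lasts four days before antibody staining and flow analysis; 0% = DMSO wells and 100% = 5 µM fulvestrant positive control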); conditions: ER-HoxA9 marrow cells, stronger effect = higher value, normalized: vehicle 0, fulvestrant 100
# [16] = modulators of AGP1-GFP expression in yeast TOR pathway, primary screen, cell-based, multiplex flow cytometry, S. cerevisiae (AID 1887;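 active = GFP signal above the screen-wide mean plus 3 SD, that is over about 124.5% of the solvent control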;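 note: AGP1-GFP fusion strain of S. cerevisiae within a five-strain barcoded multiplex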); conditions: 3 h, at 10 µM, stronger effect = higher value
# Chain of Beta-adrenergic receptor kinase 1 (Homo sapiens) (P25098 whole entry, looked up): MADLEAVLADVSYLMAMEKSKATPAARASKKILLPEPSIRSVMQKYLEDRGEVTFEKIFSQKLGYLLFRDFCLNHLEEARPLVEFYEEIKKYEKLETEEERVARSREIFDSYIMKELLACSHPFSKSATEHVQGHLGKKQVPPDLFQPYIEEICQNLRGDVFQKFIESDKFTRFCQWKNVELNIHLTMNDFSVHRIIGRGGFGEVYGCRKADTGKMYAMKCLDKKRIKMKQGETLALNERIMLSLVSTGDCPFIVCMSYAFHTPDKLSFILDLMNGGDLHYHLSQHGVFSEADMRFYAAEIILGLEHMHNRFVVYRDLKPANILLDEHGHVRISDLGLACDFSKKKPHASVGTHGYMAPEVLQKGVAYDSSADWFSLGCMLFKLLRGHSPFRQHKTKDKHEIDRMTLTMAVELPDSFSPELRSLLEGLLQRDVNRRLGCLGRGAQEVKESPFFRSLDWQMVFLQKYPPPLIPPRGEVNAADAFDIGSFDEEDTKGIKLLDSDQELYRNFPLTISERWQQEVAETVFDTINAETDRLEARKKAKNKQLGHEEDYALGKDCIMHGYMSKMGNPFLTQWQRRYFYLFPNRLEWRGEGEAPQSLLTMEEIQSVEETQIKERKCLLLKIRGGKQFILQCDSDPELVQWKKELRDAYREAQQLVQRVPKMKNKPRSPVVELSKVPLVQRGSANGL
# Chain of ATP-binding cassette sub-family B member 6 (Homo sapiens) (Q9NP58 whole entry, looked up): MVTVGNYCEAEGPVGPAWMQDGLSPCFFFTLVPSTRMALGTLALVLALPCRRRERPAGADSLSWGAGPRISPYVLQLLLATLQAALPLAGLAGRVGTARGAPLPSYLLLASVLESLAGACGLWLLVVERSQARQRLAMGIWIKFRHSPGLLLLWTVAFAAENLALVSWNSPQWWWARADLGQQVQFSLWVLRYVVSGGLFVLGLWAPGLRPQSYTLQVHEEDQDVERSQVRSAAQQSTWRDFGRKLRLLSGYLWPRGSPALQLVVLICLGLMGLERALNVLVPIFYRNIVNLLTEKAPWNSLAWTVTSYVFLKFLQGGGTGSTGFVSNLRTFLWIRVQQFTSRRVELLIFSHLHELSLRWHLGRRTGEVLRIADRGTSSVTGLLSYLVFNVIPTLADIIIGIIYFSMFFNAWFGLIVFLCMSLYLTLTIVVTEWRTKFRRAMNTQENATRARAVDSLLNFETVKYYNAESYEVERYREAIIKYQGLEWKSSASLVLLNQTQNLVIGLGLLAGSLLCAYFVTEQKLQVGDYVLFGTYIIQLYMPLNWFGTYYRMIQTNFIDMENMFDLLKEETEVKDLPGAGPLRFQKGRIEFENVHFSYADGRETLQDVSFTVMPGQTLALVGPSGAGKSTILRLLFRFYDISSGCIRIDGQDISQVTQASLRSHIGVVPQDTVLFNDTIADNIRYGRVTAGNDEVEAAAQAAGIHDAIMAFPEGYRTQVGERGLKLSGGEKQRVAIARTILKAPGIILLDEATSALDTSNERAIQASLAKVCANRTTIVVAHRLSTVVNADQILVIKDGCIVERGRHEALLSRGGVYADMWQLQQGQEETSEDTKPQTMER
# Chain of Integrin beta-1 (Homo sapiens) + Integrin alpha-4 (Homo sapiens) (P05556 whole entry, looked up): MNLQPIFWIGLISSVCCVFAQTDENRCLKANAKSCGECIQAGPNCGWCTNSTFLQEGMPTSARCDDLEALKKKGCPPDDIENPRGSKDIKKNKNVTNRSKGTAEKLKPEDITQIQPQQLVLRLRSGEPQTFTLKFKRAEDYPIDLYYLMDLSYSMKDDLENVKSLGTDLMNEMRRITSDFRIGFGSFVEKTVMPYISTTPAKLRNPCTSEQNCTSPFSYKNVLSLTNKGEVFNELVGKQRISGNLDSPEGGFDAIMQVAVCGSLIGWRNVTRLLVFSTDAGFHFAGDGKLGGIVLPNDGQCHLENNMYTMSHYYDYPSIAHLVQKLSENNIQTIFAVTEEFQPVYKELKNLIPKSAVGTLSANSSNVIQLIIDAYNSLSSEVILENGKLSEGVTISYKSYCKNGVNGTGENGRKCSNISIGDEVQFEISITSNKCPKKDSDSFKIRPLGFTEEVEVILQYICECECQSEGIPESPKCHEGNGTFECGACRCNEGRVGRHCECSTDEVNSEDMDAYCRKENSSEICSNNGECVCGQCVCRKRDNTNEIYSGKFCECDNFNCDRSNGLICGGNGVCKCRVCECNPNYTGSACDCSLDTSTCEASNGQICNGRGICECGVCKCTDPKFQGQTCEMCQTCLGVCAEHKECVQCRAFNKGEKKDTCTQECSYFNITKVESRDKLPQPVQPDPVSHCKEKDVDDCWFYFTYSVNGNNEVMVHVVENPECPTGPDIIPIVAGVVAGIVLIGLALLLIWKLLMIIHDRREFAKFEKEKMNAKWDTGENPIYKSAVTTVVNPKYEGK
# Chain of Integrin beta-1 (Homo sapiens) + Integrin alpha-4 (Homo sapiens) (P13612 whole entry, looked up): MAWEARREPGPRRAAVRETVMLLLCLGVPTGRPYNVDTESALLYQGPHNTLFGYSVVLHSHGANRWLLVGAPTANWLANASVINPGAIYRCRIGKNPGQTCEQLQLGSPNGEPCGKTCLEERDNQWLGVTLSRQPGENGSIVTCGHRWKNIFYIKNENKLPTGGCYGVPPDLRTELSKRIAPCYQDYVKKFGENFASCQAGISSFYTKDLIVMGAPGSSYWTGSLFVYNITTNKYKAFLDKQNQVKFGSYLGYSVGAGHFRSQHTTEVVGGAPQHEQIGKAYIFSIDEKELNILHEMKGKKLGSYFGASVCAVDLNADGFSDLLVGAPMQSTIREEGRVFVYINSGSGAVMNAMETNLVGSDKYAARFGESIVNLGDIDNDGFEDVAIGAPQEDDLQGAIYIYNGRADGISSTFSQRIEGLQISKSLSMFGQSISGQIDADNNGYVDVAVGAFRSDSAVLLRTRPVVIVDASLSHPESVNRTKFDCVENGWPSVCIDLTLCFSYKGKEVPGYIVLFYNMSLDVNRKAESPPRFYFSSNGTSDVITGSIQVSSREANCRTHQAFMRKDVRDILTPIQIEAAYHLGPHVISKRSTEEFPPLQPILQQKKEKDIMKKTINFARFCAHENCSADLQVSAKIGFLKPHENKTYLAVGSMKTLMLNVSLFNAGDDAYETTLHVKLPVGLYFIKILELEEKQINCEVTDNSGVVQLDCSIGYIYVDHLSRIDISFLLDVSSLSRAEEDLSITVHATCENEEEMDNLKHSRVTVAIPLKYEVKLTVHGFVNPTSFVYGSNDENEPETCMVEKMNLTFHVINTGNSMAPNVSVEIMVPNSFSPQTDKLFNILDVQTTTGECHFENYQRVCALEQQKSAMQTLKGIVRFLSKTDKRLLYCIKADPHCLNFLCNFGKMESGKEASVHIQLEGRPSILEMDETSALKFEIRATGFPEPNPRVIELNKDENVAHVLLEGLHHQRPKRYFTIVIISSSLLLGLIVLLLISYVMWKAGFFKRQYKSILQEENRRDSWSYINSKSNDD
# Chain of AP-2 complex subunit beta (Homo sapiens) (P63010 whole entry, looked up, the tested form may be a part, one chain of several): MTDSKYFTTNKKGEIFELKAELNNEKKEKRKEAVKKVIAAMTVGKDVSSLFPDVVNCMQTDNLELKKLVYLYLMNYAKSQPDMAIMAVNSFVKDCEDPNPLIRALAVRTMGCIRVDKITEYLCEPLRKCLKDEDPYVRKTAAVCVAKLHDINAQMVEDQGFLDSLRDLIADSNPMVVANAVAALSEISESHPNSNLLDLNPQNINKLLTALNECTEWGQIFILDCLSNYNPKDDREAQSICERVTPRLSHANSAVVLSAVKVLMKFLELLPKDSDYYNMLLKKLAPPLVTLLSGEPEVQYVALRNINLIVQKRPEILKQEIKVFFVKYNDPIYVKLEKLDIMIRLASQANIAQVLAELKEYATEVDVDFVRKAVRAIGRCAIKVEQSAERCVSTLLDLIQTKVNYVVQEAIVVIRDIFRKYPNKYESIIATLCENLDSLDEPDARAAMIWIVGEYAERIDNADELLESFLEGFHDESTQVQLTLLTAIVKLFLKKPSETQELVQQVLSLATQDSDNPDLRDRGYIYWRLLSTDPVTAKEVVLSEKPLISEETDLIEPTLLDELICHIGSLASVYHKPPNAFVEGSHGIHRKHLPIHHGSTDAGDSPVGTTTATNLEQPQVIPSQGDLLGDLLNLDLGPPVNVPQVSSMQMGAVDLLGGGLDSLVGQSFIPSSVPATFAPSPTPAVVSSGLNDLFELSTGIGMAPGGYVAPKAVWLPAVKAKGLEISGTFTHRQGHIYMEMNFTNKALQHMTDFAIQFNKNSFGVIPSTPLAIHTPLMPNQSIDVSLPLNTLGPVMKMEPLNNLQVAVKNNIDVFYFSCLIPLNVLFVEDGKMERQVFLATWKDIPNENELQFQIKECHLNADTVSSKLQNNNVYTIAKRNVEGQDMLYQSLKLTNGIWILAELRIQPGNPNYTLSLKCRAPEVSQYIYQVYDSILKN
# Chain of Beta-2 adrenergic receptor (Homo sapiens) (P07550 whole entry, looked up): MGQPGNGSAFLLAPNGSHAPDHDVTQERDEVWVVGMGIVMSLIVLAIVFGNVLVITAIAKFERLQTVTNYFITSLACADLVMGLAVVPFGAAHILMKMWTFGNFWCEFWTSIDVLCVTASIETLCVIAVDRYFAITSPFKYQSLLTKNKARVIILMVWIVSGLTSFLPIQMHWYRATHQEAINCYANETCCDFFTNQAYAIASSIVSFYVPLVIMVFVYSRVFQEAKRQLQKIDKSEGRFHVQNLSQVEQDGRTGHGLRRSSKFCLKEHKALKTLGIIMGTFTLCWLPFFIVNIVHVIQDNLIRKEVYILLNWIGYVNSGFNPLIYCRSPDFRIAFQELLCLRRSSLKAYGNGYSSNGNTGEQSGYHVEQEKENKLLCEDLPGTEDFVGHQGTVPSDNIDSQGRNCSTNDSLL
SMILES,percent of DMSO control GFP [1],GFP response vs DMSO [2],percent response of DMSO control [3],GFP response vs DMSO [4],double positive events [5] [%],vesicle binding response [5],inhibition [6],superoxide response (% of plate) [7],aptamer binding inhibition [8],response [9],inhibition [10],response [11],binding (% of control) [12],efflux inhibition (fraction of control) [13],inhibition [14],differentiation response [15],"GFP response, % of DMSO [16]"
CC(=O)OC[C@H]1O[C@@H](n2ncc(=O)[nH]c2=O)[C@H](OC(C)=O)[C@@H]1OC(C)=O,94.8% (inactive),114% (inactive),119% (inactive),78.1% (inactive),53.4,78.5% (active),5.49% (inactive),105% (inactive),6% (inactive),-6.75% (inactive),-6.69% (inactive),-0.17% (inactive),109% (inactive),-0.13 (inactive),-40% (inactive),20.5% (inactive),
c1ccc2c(c1)CCCC2C1=NCCN1 (centres undefined),98.2% (inactive),,102% (inactive),108% (inactive),69.5,263% (inactive),-15.6% (inactive),82.6% (inactive),-1% (inactive),-24.5% (inactive),-7.04% (inactive),1.56% (inactive),101% (inactive),-0.04 (inactive),19% (inactive),8.8% (inactive),110% (inactive)
COCCc1ccc(OCC(O)CNC(C)C)cc1 (centres undefined),103% (inactive),,98.9% (inactive),87.4% (inactive),68.1,212% (inactive),7.85% (inactive),,-2% (inactive),,-6% (inactive),1.04% (inactive),105% (inactive),0.21 (inactive),7% (inactive),5.13% (inactive),97.6% (inactive)
O=C1NCC2=C1C(c1ccccc1)Nc1ccccc1N2 (centres undefined),94.6% (inactive),112% (inactive),102% (inactive),75.9% (inactive),65.6,205% (inactive),9.37% (inactive),100% (inactive),1% (inactive),-9.09% (inactive),1.06% (inactive),-0.53% (inactive),102% (inactive),0.16 (inactive),7% (inactive),-4.09% (inactive),
COc1ccc(CCN(C)CC(=O)Nc2cc(C)nc3ccccc23)cc1OC,108% (inactive),,104% (inactive),94% (inactive),71.8,193% (inactive),10.5% (inactive),103% (inactive),1% (inactive),7.03% (inactive),-0.03% (inactive),-0.15% (inactive),96.8% (inactive),0.05 (inactive),5% (inactive),5.6% (inactive),94.9% (inactive)
Cc1oc2ccc(OC(=O)c3cccs3)cc2c1C(=O)OC(C)C,91.2% (inactive),,92.5% (inactive),115% (inactive),64.6,205% (inactive),-4.52% (inactive),96% (inactive),1% (inactive),-19.3% (inactive),-7.21% (inactive),-4.85% (inactive),105% (inactive),-0.09 (inactive),2% (inactive),-4.99% (inactive),94.9% (inactive)
COc1ccc(CN(C)CCc2ccccn2)cc1OC,104% (inactive),,102% (inactive),74.3% (inactive),55.5,91.8% (inactive),-15.4% (inactive),95.8% (inactive),3% (inactive),6.81% (inactive),-9.53% (inactive),20.5% (active),98.7% (inactive),-0.03 (inactive),2% (inactive),-28% (inactive),90.6% (inactive)
COc1ccc(C(=O)Nc2ccccc2C(=O)NCCCn2ccnc2)cc1,91.3% (inactive),115% (inactive),93.9% (inactive),75.4% (inactive),59.2,82.8% (inactive),1.61% (inactive),101% (inactive),5% (inactive),-7.51% (inactive),7.74% (inactive),-1.7% (inactive),104% (inactive),0.23 (inactive),12% (inactive),-4.91% (inactive),
O=C(CCCCCCCC(=O)c1ccccc1)c1ccccc1,98.2% (inactive),,98.6% (inactive),105% (inactive),62.1,189% (inactive),-5.89% (inactive),95.3% (inactive),7% (inactive),9.71% (inactive),-3.86% (inactive),-4.73% (inactive),98.9% (inactive),-0.13 (inactive),7% (inactive),5.6% (inactive),96.9% (inactive)
Cc1cc(C(C)(C)C)c(O)c(C)c1CC1=NCCN1,103% (inactive),116% (inactive),114% (inactive),94.1% (inactive),62.9,297% (inactive),-29.4% (inactive),93.7% (inactive),1% (inactive),8.56% (inactive),-0.66% (inactive),0.6% (inactive),106% (inactive),0.34 (inactive),12% (inactive),7.37% (inactive),
COc1ccc(-c2nc(C)c(C(C)=O)n2O)cc1OC,92.6% (inactive),106% (inactive),114% (inactive),78.1% (inactive),52.4,110% (inactive),5.49% (inactive),97.4% (inactive),2% (inactive),-10.4% (inactive),-13.1% (inactive),1.53% (inactive),103% (inactive),0.01 (inactive),11% (inactive),0% (inactive),

# Reference: PubChem BioAssay
